Measured values as given in PMC4552634, “A New Set of Chemical Starting Points with Plasmodium falciparum Transmission-Blocking Potential for Antimalarial Drug Discovery” (PLoS ONE, 2015).
Screen size: about 13,000 compounds; about 3,200 (25%) showed an effect of 50% or more. Some of the results follow.

Test system: P. falciparum stage V gametocytes
Design: BacTiter-Glo ATP luminescence viability of purified stage V gametocytes in 384-well plates, per cent inhibition versus DMSO
Conditions: 48 h, 5 µM; inhibitor

Compound | % Inhibition
CC[C@H]1CN2CC[C@H]1C[C@H]2[C@H](O)c1cc(-c2cccc(C)c2)nc2ccc(OC)cc12 [TCMDC-141191] | 44.26%
Cc1c(Cl)cccc1S(=O)(=O)Nc1ccc(CCN2CCC(N)CC2)cc1 [TCMDC-134083] | 99.61%
N#Cc1cccc(C(=O)Nc2cccc(-c3cccc(CN4CCNCC4)c3)c2)c1 [TCMDC-132660] | 26.75%
Cc1c(F)cc(C(=O)NC2CC2)cc1-c1ccc2c(cnn2S(=O)(=O)c2ccc(C#N)cc2)c1 [TCMDC-135240] | -5.005%
O=C(Cn1cc(C=C2SC(=NC3CCCC3)N(C3CCCC3)C2=O)c2ccccc21)N1CCCC1 [TCMDC-124810] | -5.018%
CS(=O)(=O)Nc1ccc(-c2cnc3[nH]cc(-c4ccc(C(=O)O)cc4)c3c2)cc1 [TCMDC-136306] | 30.86%
COc1ccc(-c2nc(NC(=O)CS(=O)(=O)c3ccccc3)sc2C)cc1 [TCMDC-123525] | 48.52%
Cc1ccccc1C1CCN(C2CCC(NC(=O)c3ccc(-c4ccccn4)s3)CC2)CC1 (centres unmarked) [TCMDC-134106] | -14.35%
O=C(Nc1ccc2c(c1)CN(Cc1ccc(N3CCCC3)o1)CCC2)c1ccoc1 [TCMDC-134723] | -9.381%
Cc1ccc2nc(C)cc(NN=Cc3cccc(F)c3)c2c1 [TCMDC-142066] | 30.79%
Oc1cc(-c2nc(C3(CNCc4ccc(Cl)cc4)CCCCC3)[nH]c2-c2ccncc2)ccc1Cl [TCMDC-141155] | -6.27%
Cc1ccc(C(=O)NC2CC2)cc1-c1ccc2c(cnn2S(=O)(=O)c2ccc(F)cc2)c1 [TCMDC-138772] | 31.89%
COc1ccc2nccc([C@@H](O)CN3CCC(NCc4ccc5c(c4)NC(=O)CO5)CC3)c2c1 [TCMDC-140793] | 20.76%
CCCCNC(=O)[C@H](CC1CCCCC1)NC(=O)c1ccc(O)c(-c2ccc(OC)cc2)c1 [TCMDC-140803] | 9.095%
CS(=O)(=O)N(c1ccc(F)cc1)c1cc(C(=O)N[C@@H](Cc2ccccc2)[C@H](O)CNCc2cccc(C(F)(F)F)c2)cc(N2CCCC2=O)c1 [TCMDC-138920] | -15.57%
COc1ccc(C(=O)Nc2ccc(Nc3nc(C)cc(N(C)C)n3)cc2)c(OC)c1 [TCMDC-124727] | 63.21%
CCCCCCn1c2c(c(=N)c3c1CCC3)CCCC2 [TCMDC-124215] | 19.97%
CCN(CC)CCNc1nc(C=Cc2ccc(Cl)cc2)nc2cc3ccccc3cc12 [TCMDC-125777] | 86.86%
Cc1c(-c2ccc3c(c2)C(NCCCN2CCCCC2)CC3)cnc(N)c1C (stereo not drawn) [TCMDC-138320] | 53.54%
Fc1ccc2[nH]c(-c3ccc(-c4ccc(CN5CCC(CCN6CCCCC6)CC5)cc4)s3)nc2c1 [TCMDC-133932] | 102.4%
Cc1[nH]c(C)c(-c2ccc(Nc3ccc(C(F)(F)F)cn3)cc2)c(=O)c1Br [TCMDC-135546] | 74.1%
COc1ccc2ncc(F)c([C@H](O)CN3CCC(NCc4ccc5c(c4)OCCO5)CC3)c2c1 [TCMDC-135828] | -2.76%

Compound | % Inhibition
O=C(Nc1cc2cc(-c3ccc(CN4CCCCC4)cc3)ccc2n2cnnc12)NC1CCCC1 [TCMDC-136882] | 63.39%
Cc1cc(N(C)C)nc(Nc2ccc(NC(=O)C3CCCCC3)cc2)n1 [TCMDC-124978] | 11.42%
Cc1cc(N[C@@H](Cc2ccccc2)C(=O)NC2CCCC2)nc(NCCCOC(C)C)n1 [TCMDC-134821] | 40.66%
FC(F)(F)Oc1cccc(CNc2noc(-c3sccc3Br)n2)c1 [TCMDC-134186] | 1.419%
CCCCCCCSc1ccc(CC(C)NCC(O)c2cccc(Cl)c2)cc1 (centres unmarked) [TCMDC-131493] | 21.35%
O=S(=O)(NCCN1CCCC1)c1ccc(-c2cccc(CNCc3ccc(F)cc3)c2)cc1F [TCMDC-132275] | 25.81%
O=C(NC1CCCCC1)N(Cc1cccc(-c2ccc(CNC3CCCC3)cc2)c1)C1CCN(Cc2ccccc2)CC1 [TCMDC-140631] | 106.7%
NC(=O)c1cccc(C(=O)Nc2cccc(-c3ccc(-c4nc5ccccc5[nH]4)s3)c2)c1 [TCMDC-132195] | 9.45%
O=C(N[C@H]1CCN(Cc2ccc(OCCN3CCNCC3)c(Cl)c2)C1)c1ccc(Cl)c(Cl)c1 [TCMDC-140274] | 104.1%
O=C(Cc1ccccc1)NC(CCN1CCC(N(C2CC2)S(=O)(=O)c2cccc(C(F)(F)F)c2)CC1)c1ccc(Cl)c(Cl)c1 (centres unmarked) [TCMDC-141710] | 20.7%
Cn1nc(C(=O)N2CCC(c3[nH]ncc3Cc3ccccc3)CC2)c2ccccc2c1=O [TCMDC-124642] | 16.79%
CSc1ccc(C=CC(=O)NC(=O)c2ccccc2O)cc1 [TCMDC-123758] | 32.47%
Cc1ccc(Nc2nc(C)cc(N3CCN(c4ccccc4)CC3)n2)cc1 [TCMDC-125308] | -56.11%
Cn1cnc2c(Nc3ccncc3)nc(-c3ccc4c(c3)OCO4)nc21 [TCMDC-141274] | 36.93%
COc1cccc(NC(=O)CSc2nc(-c3ccccc3Cl)ns2)c1 [TCMDC-123544] | 62.62%
CS(=O)(=O)NCCCNCc1cccc(-c2ccc(-c3nc4ccc(C(F)(F)F)cc4[nH]3)cc2)c1 [TCMDC-133079] | -16.43%
O=C(Nc1ccc(OC2CCN(Cc3ccccc3)C2)c(Cl)c1)c1ccsc1 (centres unmarked) [TCMDC-133969] | -1.877%
CCC(CO)NCC(O)Cn1c2ccc(Cl)cc2c2cc(Cl)ccc21 (stereo not drawn) [TCMDC-125711] | 55%
O=C(/C=C/c1ccc2ccccc2c1)NCCCCCN1CCC(c2c[nH]c3ccccc23)CC1 [TCMDC-139206] | 99.19%
O=C(NC1CCN(Cc2ccc(Cl)cc2)CC1)c1cn(-c2ccccc2)nc1-c1cccnc1 [TCMDC-125254] | -34.02%
CC(=O)N(C)C1CCN(Cc2ccc(-c3ccc(-c4nc5ccc(F)cc5[nH]4)s3)cc2)C1 (stereo not drawn) [TCMDC-133895] | -2.042%
CC[C@H]1CN2CC[C@@H]1C[C@H]2[C@H](O)c1cc(-c2cccnc2)nc2ccc(OC)cc12 [TCMDC-141335] | -21.27%

Compound | % Inhibition
NC(=O)c1cc2nc(NC3CCC3)nc(Nc3cccc4[nH]ncc34)c2[nH]1 [TCMDC-137005] | 21.61%
Cc1cnc(C(=O)Nc2ccc3c(c2)CCCN(Cc2c[nH]c4cnccc24)C3)cn1 [TCMDC-134846] | 9.147%
O=C(c1ccccc1[N+](=O)[O-])N(Cc1ccccc1)c1ccccn1 [TCMDC-125748] | 16.59%
COc1cc2nc(NCCc3ccccc3)nc(NC(C)c3ccccc3)c2cc1OC (stereo not drawn) [TCMDC-135384] | 51.56%
O=C(Nc1cccc(CN2CCCN(Cc3cccc(O)c3)CC2)c1)c1ccc(-c2ccccc2)cc1 [TCMDC-141848] | 31.74%
NC(N)=NC(=O)Nc1cc(Br)c(Br)c(Br)c1 [TCMDC-137506] | -8.388%
CCOc1cc(C)c(C2CCN(CCCCNC(=O)c3ccc(NC(=O)c4ccc(Cl)cc4)cc3)CC2)cc1C [TCMDC-138282] | 41.56%
C=CCn1c(=N)n(CC(O)c2ccc(Cl)c(Cl)c2)c2ccccc21 (stereo not drawn) [TCMDC-125726] | 57.07%
COc1ccc(-c2nc(NC(=O)CS(=O)(=O)c3ccc(OC)cc3)sc2C)cc1 [TCMDC-125152] | -0.7393%
CCCc1cc(N2CCC(c3ccccc3)(N3CCCCC3)CC2)nc(Nc2ccc(OC)cc2)n1 [TCMDC-132389] | -43.67%
COc1cc(C=CC(=O)N2CCC(CN3CCC(c4c[nH]c5ccccc45)CC3)CC2)ccc1O [TCMDC-139913] | -95.05%
Cn1c(Nc2cc(C(C)(C)C)on2)nc2cc(Nc3ccnc(Nc4ccc(CS(C)(=O)=O)cc4)n3)ccc21 [TCMDC-141890] | 82.06%
COc1ccc(-c2nonc2NC(=O)c2cccc(C)c2)cc1OC [TCMDC-125399] | 77.34%
O=C(Nc1ccc(Cl)c(-c2nc3ccccc3[nH]2)c1)c1ccc(-c2ccc(Cl)cc2)o1 [TCMDC-125599] | -11.96%
COc1ccc(-c2c3c(=O)n(C)c(=O)n(C)c3c3nnc4ccccc4n23)cc1 [TCMDC-125099] | -11.53%
CC(C)=C(C(=O)OCc1ccccc1)N1C(=O)[C@@H](NC(c2ccccc2)(c2ccccc2)c2ccccc2)[C@H]1[S+]([O-])CC(=O)OC(C)(C)C (some centres unmarked) [TCMDC-139078] | -23.33%
N#Cc1ccc(NC(=O)N2CCCN(CCCCCNC(=O)/C=C/c3ccc(Cl)c(Cl)c3)CC2)cc1 [TCMDC-135746] | -26.45%
C=CCn1c(Sc2ccc(C#N)c([N+](=O)[O-])c2)nnc1-c1ccc(Cl)cc1 [TCMDC-135600] | 77.78%
COc1ccc2nc3cc(Cl)ccc3c(NCCCCNc3c4ccc(Cl)cc4nc4ccc(OC)cc34)c2c1 [TCMDC-138218] | 112.4%
CC(C)C[C@@H](NC(=O)OC(C)(C)C)C(=O)Nc1ccc(Cc2ccc(NC(=O)[C@@H](CC(C)C)NC(=O)OC(C)(C)C)cc2)cc1 [TCMDC-131869] | -46.99%
CCN(C)C(=O)n1ncc2c3c(N)nc(N)nc3ccc21 [TCMDC-137828] | 19.76%
